Experimental data from PubChem BioAssay (NCI).
This is part of a sample that, as a whole, favours compounds with a hit. Of some 79,000 tested, about 15% had one in any assay. Activity calls are given as the source filed them. Cut-off read from the data, not from the text of the source: active = growth inhibition above about 70%; inactive = the rest.

Experiment: NCI Yeast Anticancer Drug Screen. Data for the bub3 strain (AID 167)
Settings: S. cerevisiae bub3 mutant strain, at 50.0 µM, hits give high values
Summary of the method: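 Inhibition values come from growth of compound-treated mutant yeast normalised to vehicle-treated controls.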

Row | Compound | growth inhibition
1 | Cc1ccc2c(c1)NC(=O)C(N=[N+]=[N-])(c1ccccc1)C2=O (centres undefined) | 92.3% (active)
2 | NC(=O)C1CCCN1C(=O)C1CCCN(Cc2cc(CN3CCCC(C(=O)N4CCCC4C(N)=O)C3)cc(CN3CCCC(C(=O)N4CCCC4C(N)=O)C3)c2)C1 (centres undefined) | 48.8% (inactive)
3 | CCCCN(CCCC)CC(O)Cc1cc2ccccc2c2ccccc12 (centres undefined) | 94.4% (active)
4 | CN(/N=C\c1cccc([N+](=O)[O-])c1)C(c1cccc([N+](=O)[O-])c1)N(C)/N=C/c1cccc([N+](=O)[O-])c1 (centres undefined) | 16.5% (inactive)
5 | O=C(CCl)NC(=O)N(/N=C/c1ccco1)c1ccccc1 | 59.2% (inactive)
6 | CC1CCN(CCCOC(=O)c2ccccc2)CC1 | 63.2% (inactive)
7 | COC(=O)C1=C(C(=O)OC)C2C(C)=CC(C)=CN2C(C(=O)OC)=C1C(=O)OC (centres undefined) | -6.7% (inactive)
8 | CO/N=C/c1ccc([N+](=O)[O-])s1 | 29.7% (inactive)
9 | N/C(=N\N=C/c1ccc(O)c(O)c1O)NO | 4.2% (inactive)
10 | CC1=C[P+](c2ccccc2)(c2ccccc2)C=C(c2ccccc2)O1 | 90.4% (active)
11 | CC(C)SC(=S)Nc1ccc(Cl)c([N+](=O)[O-])c1 | 99.5% (active)
12 | Nc1ccc2oc(=O)c3ccccc3c2c1 | 33.1% (inactive)
13 | CCCCCSc1nc2ncnc(N)c2[nH]1 | -5.5% (inactive)
14 | CC(C)Cn1cnc2c(SCc3cccc(F)c3)nc(N)nc21 | 73.3% (active)
